Assay outcomes deposited in PubChem BioAssay by several laboratories.
Only some compounds are listed: those with a hit (about 6.7% of all), similar ones and a draw of the others.
Anthrax LF prot – Bacillus anthracis LF protease inhibitors, primary screen, biochemical, multiplex microsphere, MLPCN library; multiplex microsphere protease cleavage assay; inhibition, % at 10 µM; 360,000 compounds, 0.12% hits; also: plate controls were buffer without enzyme for full effect and enzyme alone for no effect
Target sequence (P15917 whole entry, looked up): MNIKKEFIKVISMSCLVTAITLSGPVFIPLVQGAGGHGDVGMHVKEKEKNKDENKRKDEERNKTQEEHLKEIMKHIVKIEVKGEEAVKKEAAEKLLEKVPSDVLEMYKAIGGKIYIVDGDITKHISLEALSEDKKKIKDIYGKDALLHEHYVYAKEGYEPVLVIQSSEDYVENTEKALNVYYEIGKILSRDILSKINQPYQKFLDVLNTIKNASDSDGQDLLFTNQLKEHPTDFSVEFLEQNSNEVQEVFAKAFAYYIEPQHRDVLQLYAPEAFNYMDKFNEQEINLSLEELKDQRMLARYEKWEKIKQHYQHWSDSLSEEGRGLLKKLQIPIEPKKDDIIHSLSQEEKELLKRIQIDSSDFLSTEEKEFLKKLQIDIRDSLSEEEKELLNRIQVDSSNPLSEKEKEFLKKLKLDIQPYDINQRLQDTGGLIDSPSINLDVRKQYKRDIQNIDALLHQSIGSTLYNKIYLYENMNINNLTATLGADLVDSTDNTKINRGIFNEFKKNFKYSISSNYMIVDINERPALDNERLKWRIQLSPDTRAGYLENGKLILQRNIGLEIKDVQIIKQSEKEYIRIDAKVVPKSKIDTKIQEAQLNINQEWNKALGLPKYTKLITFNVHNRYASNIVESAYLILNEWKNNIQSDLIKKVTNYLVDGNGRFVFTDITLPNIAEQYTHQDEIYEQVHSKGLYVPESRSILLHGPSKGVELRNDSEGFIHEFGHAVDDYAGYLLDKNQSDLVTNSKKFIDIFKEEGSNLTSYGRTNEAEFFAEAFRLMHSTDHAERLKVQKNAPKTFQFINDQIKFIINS
GDH-TPI counter – GDH-TPI coupling enzyme inhibitors, primary screen, artefact control for M. tuberculosis FBA inhibitor project, biochemical, absorbance, full deck; 360,000 compounds, 1.2% hits; inhibition, % at 4.8 µM; GDH-TPI coupled enzyme counterscreen, NADH absorbance; in the data active = inhibition above about 30%;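 also: 0% = DMSO wells and 100% = wells lacking the enzyme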
Autofluor counter – compound fluorescence in toxin protease inhibitor counterscreen. compound autofluorescence counterscreen, microsphere flow cytometry; stronger effect = higher value. fluorescence intensity (concentration not given with the values). 360,000 compounds, 3.1% hits. AID 624483; in the data active = fluorescence intensity above about 16000
BoNT F protease – BoNT/F light chain protease inhibitors, primary screen, biochemical, flow cytometry, MLPCN library; Multiplex microsphere protease cleavage assay; inhibition, % at 10 µM; 360,000 compounds, 0.22% hits; Botulinum neurotoxin type F light chain protease (Clostridium botulinum); AID 588497, 2011; in the data active = inhibition above about 35%, passing the limit was not always enough; also: plate controls were buffer without enzyme for full effect and enzyme alone for no effect
BoNT A protease – BoNT/A light chain protease inhibitors, primary screen, biochemical, flow cytometry, MLPCN library. AID 588499, 2011. Botulinum neurotoxin type A light chain protease (Clostridium botulinum A str. ATCC 3502). inhibition, % at 10 µM. multiplex microsphere protease substrate cleavage. 360,000 compounds, 0.17% hits; also: plate controls were buffer without enzyme for full effect and enzyme alone for no effect
FBA Mtb inh – Mtb FBA enzyme inhibitors, primary screen, biochemical, fluorescence, strain H37Rv; purified M. tuberculosis FBA, fluorescence read-out; Fructose-bisphosphate aldolase (Mycobacterium tuberculosis (strain ATCC 25618 / H37Rv)), …; inhibition, % at 1 µM; 360,000 compounds, 2.3% hits; AID 588726, 2011; in the data active = inhibition above about 27%;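 also: 0% = vehicle and 100% = reference inhibitor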
BoNT-A LC CP2 – BoNT/A light chain protease inhibitors, confirmation, biochemical, flow cytometry, cherry pick 2; shares compounds with BoNT A protease; multiplex microsphere protease cleavage assay; inhibition, % at 10 µM; 150 compounds, 10% hits; AID 602325, 2012; in the data active = inhibition above about 24%
LF protease CP2 – Bacillus anthracis LF protease inhibitors, confirmation, biochemical, multiplex microsphere; 150 compounds, 7% hits; inhibition, % at 10 µM; shares compounds with BoNT A protease; multiplex microsphere protease cleavage assay; AID 602327, 2012; in the data active = inhibition above about 25%
BoNT-F LC CP2 – BoNT/F light chain protease inhibitors, confirmation, biochemical, flow cytometry, cherry pick 2; shares compounds with BoNT A protease; multiplex microsphere protease cleavage assay; inhibition, % at 10 µM; 150 compounds, 7% hits; AID 602336, 2012; in the data active = inhibition above about 25%
Active calls of the source: *; ? = inconclusive; / = no result given. Rule as the data show it, unless noted: active = inhibition above about 30%; inconclusive = no clear call, values can overlap the other calls; inactive = below that.

SMILES	Anthrax LF prot	GDH-TPI counter	Autofluor counter	BoNT F protease	BoNT A protease	FBA Mtb inh	BoNT-A LC CP2	LF protease CP2	BoNT-F LC CP2
CC(=NNc1nc2ccccc2o1)c1cc2ccccc2cn1	59*	27	3176	74*	51*	-3	16	26*	54*
O=C(O)C1=C[C@@H](c2ccc(F)cc2)C[C@@H](OCCCCO)O1	-6	5	2997	-2	0	-1	/	/	/
CCN(CC)S(=O)(=O)c1ccc(C(=O)NCc2ccc3c(c2)cc(C)n3C)cc1	-83	-2	1295	-98	81*	-3	3	0	9
COC(=O)Cc1c(C)c2ccc(O)c(CN3CCCC(C)C3)c2oc1=O (stereo unspecified)	-12	10	2767	-6	0	/	/	/	/
COc1ccc(-c2cc3c(c4c2ccn4C)C2CCC3C2)cc1F (stereo unspecified)	17	/	3355	-6	17	1	4	-2	-14
COc1ccc(-c2nc3nc(C)cc(=O)n3[nH]2)cc1	-3	4	5733	-1	0	2	/	/	/
CC(=O)N(CCC(c1ccccc1)c1ccco1)Cc1cccs1 (stereo unspecified)	0	-5	4723	-5	0	3	/	/	/
Cc1nc2c(=O)oc3ccccc3c2n1-c1ccccc1	-8	2	3218	-5	-1	0	/	/	/
CC1CCCC(C)N1C(=O)/C=C/c1ccc(S(=O)(=O)N2CCOCC2)cc1 (stereo unspecified)	?	-6	?	-13	-3	1	/	/	/
Cc1sc(NC(=O)CSc2nnc(CCNC(=O)c3cccs3)n2C)nc1-c1ccccc1	-4	-2	5953	-19	-1	3	/	/	/
CC1CCN(c2ccc3c(c2)S(=O)(=O)c2cccc(C(=O)NC4CC4)c2C3=O)CC1	-2	9	3947	1	1	-10	5	6	13
O=C(NC1CCCCC1)c1cccc2c1C(=O)c1ccc(N3CCC(Cc4ccccc4)CC3)cc1S2(=O)=O	34*	14	5311	14	26	1	8	8	12
Cc1ccccc1-c1cc2c(c3c1ccn3C)C1CCC2C1 (stereo unspecified)	9	/	5502	-13	6	0	4	1	-4
CCOc1ccc(OCCCCn2cnc3ccccc3c2=O)cc1	-3	5	3231	-1	0	0	/	/	/
COc1ccc(C(CNC(=O)C(CCSC)NC(=O)c2ccccc2Cl)N2CCCC2)cc1 (stereo unspecified)	7	-2	15232	43*	-15	-4	-5	1	14
COC(=O)c1c(C(=O)OC)c2c(-c3ccccc3)cc3cccc1n32	37*	15	4190	19	37*	121*	8	3	-6
COc1ccc(-c2nc3c(Cl)cc(C(F)(F)F)cn3c2Cc2ccsc2)cc1OC	-5	/	5804	-1	3	/	15	-2	13
O=Cc1sc(=O)n(Cc2cccc(C(=O)O)c2)c1Cl	1	4	4347	4	1	0	/	/	/
CCOC(=O)c1sc(N/N=C/c2ccc(N(C)C)cc2)nc1C	-4	18	3085	?	0	3	/	/	/
O=C(COC(=O)c1cc([N+](=O)[O-])ccc1N1CCOCC1)Nc1ccccc1OC(F)F	-2	8	?	0	-3	-1	/	/	/
